Screening data: PubChem BioAssay, National Center for Advancing Translational Sciences (NCATS)
D2 PAM-1 = D2 dopamine receptor (human) potentiation; HEK293 T-REx D2, calcium flux, EC20 dopamine potentiation; P14416; 340,000 compounds, 0.34% hits; potentiation, % at 10 µM;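 active means potentiation over 3 SD above the plate norm, cut at about 30% in these data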; further: 0% is about no effect
Target sequence (P14416 whole entry, looked up): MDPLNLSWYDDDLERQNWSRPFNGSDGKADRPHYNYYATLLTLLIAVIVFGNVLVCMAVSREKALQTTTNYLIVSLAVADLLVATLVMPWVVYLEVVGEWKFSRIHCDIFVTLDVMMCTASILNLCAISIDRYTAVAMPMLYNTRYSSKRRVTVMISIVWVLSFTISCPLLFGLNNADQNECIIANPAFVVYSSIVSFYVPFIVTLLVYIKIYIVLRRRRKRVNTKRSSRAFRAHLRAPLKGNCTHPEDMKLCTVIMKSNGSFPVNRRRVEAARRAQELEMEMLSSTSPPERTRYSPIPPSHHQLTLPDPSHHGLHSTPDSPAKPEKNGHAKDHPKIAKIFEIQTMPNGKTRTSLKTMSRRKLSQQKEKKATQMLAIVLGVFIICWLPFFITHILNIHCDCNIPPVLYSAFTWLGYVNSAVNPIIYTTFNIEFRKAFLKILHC
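Potentiation of an EC20 dopamine calcium response is measured in a force-coupled, tetracycline-inducible Hek293 Trex D2 line. Compound-only kinetic reads over 180 s flag agonists before dopamine addition.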
D2 PAM-2 = potentiates the human D2 dopamine receptor allosterically | DiscoveRx D2 beta-arrestin cells, luminescence, 90 min; 100% = 57 uM dopamine signal | potentiation, % (test concentration not listed) | 360,000 compounds, 0.23% hits | AID 624464; in the data active means potentiation above about 50%
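D2 cells co-treated with compound plus 50 nM dopamine (EC20) for 90 min at 37 deg C to detect potentiation. Beta-arrestin recruitment was read as enzyme-fragment luminescence after 1 h at ambient temperature. Full response was set by 57 uM dopamine.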
D2 antag = D2 dopamine receptor (human) antagonism; 340,000 compounds, 2% hits; inhibition, % at 10 µM; HEK293 TREx D2 cells, calcium flux, dopamine EC80; in the data active means inhibition above about 30%; inactive means below that, where a call was filed; further: 0% is about no effect
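Tetracycline-induced HEK293 T-REx cells expressing D2 force-coupled to calcium signalling were dye-loaded, exposed to compound for 180 s, then challenged with an EC80 of dopamine; calcium flux was followed kinetically for a further 180 s.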
D2 ag-1 = human D2 receptor agonism in beta-arrestin assay. P14416. DiscoveRx PathHunter D2 beta-arrestin, luminescence, 90 min; 100% = 57 uM dopamine signal. activation, % (no concentration beside the values). 360,000 compounds, 0.084% hits; in the data active means activation above about 40%
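DiscoveRx PathHunter D2 beta-arrestin cells (2,100/well) attached overnight, then compound-stimulated 90 min at 37 C in HBSS/10 mM HEPES/0.1% Tween-20 buffer; beta-galactosidase complementation read by luminescence after 1 h at ambient temperature. Dopamine 57 uM final (EC100) as control.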
D2 ag-2 = D2 dopamine receptor (human) agonism; P14416; HEK293 T-REx D2 cells, calcium flux agonist mode; activation, % at 2 µM; 340,000 compounds, 0.53% hits; AID 485358;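 active means activation over 3 SD above normal in the single-dose calcium agonist read, cut at about 30% in these data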; further: 0% is about no effect
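Calcium-flux readout, 1 cycle/sec over 180 s following compound pin transfer, in inducible HEK293 Trex D2 cells (force-coupled); dopamine controls included. Positive calcium responses during this window marked compounds as potential agonists.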
Starred values were filed as active, the others as inactive; ? = inconclusive; . = no result shown. Rows were chosen to be rich in hits. Some 2.4% of all compounds tested hit in one or more screens of this group.

SMILES	D2 PAM-1	D2 PAM-2	D2 antag	D2 ag-1	D2 ag-2
CSc1cccc(CN2CCN(CCc3ccccc3)C(CCO)C2)c1 (stereo not drawn)	-30	-42	27	-2	0
C=CCNCCCCOc1ccc(OCc2ccccc2)cc1	16	-18	26	-5	2
COc1ccc(-c2cn3nc(SCC(=O)Nc4cc(C)cc(C)c4)ccc3n2)cc1	-4	.	.	.	-1
CCOC(=O)C1CCCN(CCC(=O)Nc2ccc(C)cc2)C1 (stereo not drawn)	-30	-33	0	-3	1
CC(O)CNc1nc2c(c(=O)n(Cc3ccc(Br)cc3)c(=O)n2C)n1C (stereo not drawn)	10	52*	4	6	-1
Clc1ccccc1-c1nnc(SCc2nc(-c3ccccc3)no2)n1-c1ccccc1	21	.	.	.	0
Cc1cc(C)c(NC(=O)c2cc(S(=O)(=O)N3CCN(c4ccccc4F)CC3)ccc2F)c(C)c1	-11	.	.	.	0
N#CC(C#N)=C1C=C2C=C(N3CCCCCC3)CCC2CC1 (stereo not drawn)	-19	10	83*	?	154*
CC1(C)CC(=O)N(CC(=O)NC2CCCC2)c2ccccc2S1(=O)=O	-1	-2	4	-2	2
CCOC(=O)c1cnc2ccc(OC)cc2c1Nc1ccc(OCc2ccccc2Cl)cc1	14	.	.	.	-3
Cc1cnc(C(=O)OCC(=O)NC(C)CCc2ccccc2)cn1 (stereo not drawn)	15	-1	34*	3	0
OC1CCN(Cc2ccc3ccccc3c2)CC1	-15	-14	46*	-2	1
CCc1ccc(NC(=O)C2CC(=O)N=C(N)S2)cc1 (stereo not drawn)	2	-8	9	-1	0
CCOc1ccccc1NC(=O)CSc1nnc2c(CC)c(C)nc(N)n12	.	-5	35*	-1	3
Cc1ccccc1Nc1nnc(-c2ccc(C)c(S(=O)(=O)NCC3CCCO3)c2)c2ccccc12 (stereo not drawn)	-2	.	.	.	-1
CCCn1cnc2c(=O)oc3ccccc3c21	5	-9	39*	-5	0
CCN(CC(=O)Nc1c(F)cccc1F)C(=O)Cc1csc(-c2ccccc2)n1	-5	-7	35*	-5	-1
O=C(CSc1ccc(Br)cc1)NCC(c1ccco1)N1CCCCC1 (stereo not drawn)	0	3	39*	-4	0
CSc1ccc(CN2CCN(CC=C(C)C)C(CCO)C2)cc1 (stereo not drawn)	-22	-12	33*	-4	0
COc1cc(Cn2c3ccc(NC(=S)NCc4ccc(C)cc4)cc3c(=O)n2C)ccc1F	.	8	.	4	.
CCOc1cc(/C=N\NC(=O)OC(C)(C)C)ccc1OC(=O)c1ccco1	-3	-9	31*	-1	-2
COC(=O)c1ccc(C(=O)OC)c(NC(=O)CSCc2ccccc2Br)c1	-1	0	45*	-1	0
Cc1ccc(NC(=O)c2cccc(S(=O)(=O)Nc3c(C)n(C)n(-c4ccccc4)c3=O)c2)cc1C	.	0	.	7	.
N/C(=N\N=C/c1ccc(F)cc1)N/N=C\c1ccc(F)cc1	4	-44	40*	4	-2
c1csc(CNc2ncnc3sccc23)c1	.	-7	.	-2	.
SMILES	D2 PAM-1	D2 PAM-2	D2 antag	D2 ag-1	D2 ag-2
CN(C)S(=O)(=O)c1cccc(C(=O)NCCNC(=O)c2cccc(S(=O)(=O)N(C)C)c2)c1	17	-8	-5	-5	-1
C=CC(COCc1ccccc1)N(C(=O)OC(C)(C)C)S(=O)(=O)c1ccccc1Br (stereo not drawn)	7	-4	68*	0	1
COc1cc(CNCc2ccccc2)c(Br)cc1OC1CCCC1	-26	-22	51*	-3	-1
COc1ccc(CCNC(=O)CN2C(=O)COc3ccc(C)cc32)cc1OC	-2	.	.	.	.
Cc1nc(C)n(CC(C)C(=O)N2CCN(S(=O)(=O)c3ccccc3)CC2)n1 (stereo not drawn)	-15	-1	32*	-2	-1
Cn1c(CCN2CCCCC2)nc2cc(NS(=O)(=O)c3ccccc3)ccc21	-16	-13	38*	-4	-1
CC(NC(=O)CCCN1C(=O)CCn2nc(-c3cn(C)c4ccccc34)cc21)c1ccccc1 (stereo not drawn)	3	.	.	.	-1
Cc1ccc2c(c1)-c1[nH]c(=S)ncc1CS2	9	60*	6	-3	-1
CCn1cc(C(=O)N2CCN(c3ccccc3OC)CC2)c(=O)c2cc(S(=O)(=O)N3CCC(C)CC3)ccc21	0	.	.	.	0
